Measurements as given in PubChem BioAssay AID1159580 (chemical genetic matrix, 2015).
Out of some 5,500 compounds screened, about 2,000 (36%) were called active. Inconclusive results (about 18%) are left out. Rule as the data show it: active = normalized growth mostly below about 0.91 (no sharp cut-off); inconclusive = no clear call, values can overlap the other calls; inactive = mostly above about 0.92. Some of the results follow.

Experiment: chemical genetic growth profiling, strain panel (AID 1159580);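 also: tested at 20 µM; growth read once vehicle control cultures reached saturation at 30 °C; 1 = growth at the plate median or of vehicle wells; lower values mean less growth of the strain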
Settings: S. cerevisiae deletion strains, growth OD

Measured: normalized growth

CC(=O)Oc1ccc(Cl)c2cccnc12
active: locus YAL013W, strain DEP1, stronger effect = lower value 0.0553 | locus YAL021C, strain ccr4, stronger effect = lower value 0.069 | locus YAL026C, strain drs2, stronger effect = lower value 0.0608 | locus YAL030W, strain snc1, stronger effect = lower value 0.0564 | locus YBL061C, strain skt5, stronger effect = lower value 0.0591 | locus YBR009C, strain hhf1, stronger effect = lower value 0.0605 | locus YBR021W, strain FUR4, stronger effect = lower value 0.0898 | locus YBR023C, strain chs3, stronger effect = lower value 0.0596 | locus YBR171W, strain sec66, stronger effect = lower value 0.0822 | locus YBR229C, strain ROT2, stronger effect = lower value 0.0477 | locus YBR231C, strain swc5, stronger effect = lower value 0.0648 | locus YBR279W, strain paf1, stronger effect = lower value 0.0603 | locus YCL011C, strain gbp2, stronger effect = lower value 0.0571 | locus YCL016C, strain dcc1, stronger effect = lower value 0.0644 | locus YCL029C, strain bik1, stronger effect = lower value 0.0625 | locus YCL069W, strain vba3, stronger effect = lower value 0.0622 | locus YCR088W, strain abp1, stronger effect = lower value 0.0643 | locus YDL005C, strain med2, stronger effect = lower value 0.0757 | locus YDL035C, strain GPR1, stronger effect = lower value 0.0496 | locus YDL040C, strain nat1, stronger effect = lower value 0.0609 | locus YDL074C, strain BRE1, stronger effect = lower value 0.0748 | locus YDL101C, strain DUN1, stronger effect = lower value 0.0607 | locus YDL134C, strain PPH21, stronger effect = lower value 0.0511 | locus YDL185W, strain tfp1, stronger effect = lower value 0.0604 | locus YDL192W, strain arf1, stronger effect = lower value 0.0619 | locus YDR001C, strain nth1, stronger effect = lower value 0.064 | locus YDR069C, strain doa4, stronger effect = lower value 0.0614 | locus YDR101C, strain arx1, stronger effect = lower value 0.0604 | locus YDR137W, strain rgp1, stronger effect = lower value 0.0888 | locus YDR150W, strain NUM1, stronger effect = lower value 0.0581 | locus YDR159W, strain sac3, stronger effect = lower value 0.0841 | locus YDR162C, strain NBP2, stronger effect = lower value 0.0464 | locus YDR195W, strain ref2 0.118 | locus YDR297W, strain sur2, stronger effect = lower value 0.0582 | locus YDR318W, strain mcm21, stronger effect = lower value 0.064 | locus YDR334W, strain swr1, stronger effect = lower value 0.0646 | locus YDR335W, strain msn5, stronger effect = lower value 0.0695 | locus YDR388W, stronger effect = lower value 0.0563 | locus YDR392W, strain spt3, stronger effect = lower value 0.0734 | locus YDR502C, strain sam2, stronger effect = lower value 0.0661 | locus YEL003W, strain gim4, stronger effect = lower value 0.0532 | locus YEL037C, strain rad23, stronger effect = lower value 0.0595 | locus YEL061C, strain CIN8 (second series), stronger effect = lower value 0.0644 | locus YEL061C, strain CIN8, stronger effect = lower value 0.0486 | locus YER015W, strain faa2, stronger effect = lower value 0.0637 | locus YER016W, strain bim1, stronger effect = lower value 0.0578 | locus YER110C, stronger effect = lower value 0.0806 | locus YER111C, strain swi4, stronger effect = lower value 0.076 | locus YER155C, strain BEM2 (second series), stronger effect = lower value 0.094 | locus YER155C, strain BEM2, stronger effect = lower value 0.0723 | locus YER167W, strain BCK2, stronger effect = lower value 0.0497 | locus YFR010W, strain ubp6, stronger effect = lower value 0.0687 | locus YGL078C, strain dbp3, stronger effect = lower value 0.0682 | locus YGL086W, strain mad1, stronger effect = lower value 0.0595 | locus YGL167C, strain pmr1, stronger effect = lower value 0.0737 | locus YGL173C, strain kem1, stronger effect = lower value 0.0684 | locus YGL227W, strain vid30, stronger effect = lower value 0.0677 | locus YGL240W, strain doc1, stronger effect = lower value 0.0722 | locus YGL248W, strain PDE1, stronger effect = lower value 0.046 | locus YGL253W, strain hxk2, stronger effect = lower value 0.0586 | locus YGR078C, strain PAC10, stronger effect = lower value 0.0495 | locus YGR135W, strain pre9, stronger effect = lower value 0.0649 | locus YGR252W, strain gcn5, stronger effect = lower value 0.186 | locus YHR013C, strain ard1, stronger effect = lower value 0.104 | locus YHR027C, strain rpn1, stronger effect = lower value 0.0596 | locus YHR030C, strain SLT2, stronger effect = lower value 0.0501 | locus YHR079C, strain IRE1 (second series), stronger effect = lower value 0.0563 | locus YHR094C, strain hxt1, stronger effect = lower value 0.0602 | locus YHR129C, strain ARP1, stronger effect = lower value 0.056 | locus YHR142W, strain chs7, stronger effect = lower value 0.0762 | locus YHR200W, strain rpn10, stronger effect = lower value 0.0647 | locus YIL066C, strain RNR3, stronger effect = lower value 0.0516 | locus YIL073C, strain SPO22, stronger effect = lower value 0.118 | locus YIL125W, strain kgd1, stronger effect = lower value 0.0601 | locus YIR030C, strain dcg1, stronger effect = lower value 0.0565 | locus YJL092W, strain hpr5, stronger effect = lower value 0.0615 | locus YJL095W, strain BCK1 (second series), stronger effect = lower value 0.0566 | locus YJL095W, strain BCK1, stronger effect = lower value 0.0546 | locus YJL115W, strain asf1, stronger effect = lower value 0.0797 | locus YJL129C, strain trk1, stronger effect = lower value 0.0818 | locus YJL134W, strain LCB3, stronger effect = lower value 0.0495 | locus YJL154C, strain vps35, stronger effect = lower value 0.0615 | locus YJL164C, strain tpk1, stronger effect = lower value 0.0597 | locus YJL166W, strain qcr8, stronger effect = lower value 0.0614 | locus YJL168C, strain set2, stronger effect = lower value 0.062 | locus YJL187C, strain SWE1 (second series), stronger effect = lower value 0.0475
